Growth data for 8 compounds are collected here from PubChem BioAssay (NCI).

Each structure is given as a SMILES string. About 83,000 compounds went through this panel and 20% of them were active in at least one assay; those are over-represented in the sample as a whole.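 The endpoint reported here, percent growth, reads 100 for growth as untreated, 0 for no net growth and -100 for all cells dead.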 A number with no mark means an inactive call. Active and inactive are the calls of the source. The calls were made as follows: active = growth percent below 10; inactive = the rest.

Assay in all cases: NCI-60 one-dose screen, 48 h (100 = growth as untreated, 0 = no growth, -100 = all killed)
What all share (details): 10 µM unless noted

Assay [1] has as its system MOLT-4 leukemia.
Assay [2] relates to SR leukemia.
Assay [3] deals with RPMI-8226 leukemia.
For assay [4], the system named is OVCAR-8 ovarian.
Assay [5] relates to OVCAR-5 ovarian.
Assay [6] relates to OVCAR-4 ovarian.
The subject of assay [7] is SK-OV-3 ovarian.
Assay [8] relates to IGROV1 ovarian.
In assay [9] the test system is HS 578T breast.
The test system of assay [10] is NCI/ADR-RES ovarian.
Assay [11] relates to T-47D breast.
The subject of assay [12] is BT-549 breast.
Assay [13] relates to MDA-MB-435 melanoma.
The test system of assay [14] is MCF7 breast.
Assay [15] concerns HCT-116 colon.
Assay [16] deals with HCC-2998 colon.
The subject of assay [17] is KM12 colon.
For assay [18], the system named is SW-620 colon.
The subject of assay [19] is OVCAR-3 ovarian.

`Cc1cccc(N2CCN(C(C)C#N)CC2)c1` (stereo unspecified): the growth in assay [1] was 106%; in assay [2], 98.2%; in assay [3], 104%; in [4], 106%; in assay [5], 103%; in assay [6], 114%. Further, the growth in assay [7] was 102%; in assay [8], 108%; in assay [9], 96.3%; in assay [10] it was 96.9%; in assay [11], 98.4%; in assay [12] it was 92.4%. Besides, the growth in assay [13] was 98.4%; in assay [14], 99.3%; in [15] it was 108%; in assay [16], 96.9%; in assay [17] it was 108%.

In the case of `COC(=O)[C@@H](C)C[C@H](Cc1ccccc1)NC(=O)c1csc([C@@H](C[C@H](C(C)C)N(C)C(=O)C2(NC(=O)[C@H]3CCCCN3C)CCC2)OC(C)=O)n1`, the growth in [1] is 5.46% (active); in [2], 5.54% (active); in assay [3], 13.5%; in [4], 27.2%; in assay [5] it was 24%; in [6], 50%. In addition, the growth is 28.7% in assay [7]; 23.2% in [8]; 13% in assay [9]; 46.5% in assay [10]; 50.1% in [11]; 11.6% in [12]. Also, the growth in assay [13] is -25.3% (active); in assay [18], 23%; in assay [14], 21.9%; in assay [15], 3.39% (active); in [16], 12.4%; in [17], 5.71% (active).

Turning to `CCCCCC1(CCBr)C(=O)NC(=O)NC1=O`, the growth in assay [1] was 104%; in assay [2] it was 94.7%; in assay [3], 97.5%; in assay [4], 97.3%; in assay [5], 96.6%; in assay [6] it was 111%. In addition, the growth was 99.1% in assay [7]; 112% in assay [8]; 104% in [19]; 121% in assay [10]; 106% in assay [11]; 90.5% in [12]. The growth was 101% in [18]; 97.5% in assay [14]; 106% in assay [15]; 115% in assay [16]; 109% in assay [17].

`NC(CCl)CCl`: the growth in [1] is 105%; in assay [2] it was 108%; in assay [3], 99.3%; in assay [4], 100%; in [5] it was 107%; in assay [6] it was 102%. The growth in [7] was -100% (active); in assay [8], 110%; in assay [19], 100%; in assay [10], 105%; in assay [11] it was -100% (active); in assay [12], 107%. Further, the growth in [13] was 89.2%; in assay [18], 102%; in [14], 96.5%; in assay [15], 107%; in assay [16], 101%; in assay [17], 99.5%.

In the case of `CN1C(=O)C23CC4(C56CC78SSC(CO)(C(=O)N7C5Nc5ccccc56)N(C)C8=O)c5ccccc5NC4N2C(=O)C1(CO)SS3` (stereo unspecified), the growth is -62.2% (active) in [1]; -75.8% (active) in assay [2]; -25.8% (active) in [3]; -94.7% (active) in assay [4]; -77.7% (active) in assay [5]; -94.5% (active) in assay [6]. The growth in assay [7] is -98.6% (active); in assay [8], -100% (active); in assay [9], -54.5% (active); in [10] it was -23.4% (active); in [11] it was -92.4% (active); in assay [12], -99.1% (active). Moreover, the growth in assay [13] is -87% (active); in [18], -78.5% (active); in [14] it was -68.1% (active); in assay [15] it was -78.5% (active); in [16], -94.2% (active); in assay [17], -82.9% (active).

Regarding `CC(C)(N)Cc1ccccc1`, the growth was 103% in assay [1]; 100% in [2]; 99.9% in assay [3]; 106% in assay [4]; 109% in [5]; 112% in [6]. For the same compound, the growth was 106% in assay [7]; 106% in [8]; 96.6% in assay [9]; 111% in assay [10]; 107% in assay [11]; 101% in [12]. For the same compound, the growth in assay [13] is 107%; in assay [18], 105%; in assay [14] it was 99.4%; in assay [15] it was 101%; in assay [16], 110%; in assay [17] it was 105%.

As for `CC(=O)ONc1ccc([N+](=O)[O-])c(C(F)(F)F)c1`, the growth in [1] is 96.4%; in assay [2] it was 103%; in assay [3], 93.9%; in [4], 109%; in assay [5], 103%; in assay [6], 98.2%. The growth in assay [7] is 94.7%; in assay [8], 107%; in [9], 90.7%; in assay [10], 101%; in assay [11], 77.1%; in [12], 92.9%. In addition, the growth is 105% in assay [13]; 102% in assay [18]; 93.6% in [14]; 100% in assay [15]; 108% in assay [16]; 101% in [17].

Turning to `CS(=O)(=O)CCN1CC2CCCC(C2)C1`, the growth is 102% in assay [1]; 93.9% in [2]; 101% in assay [3]; 104% in assay [4]; 102% in assay [5]; 102% in assay [6]. Further, the growth in assay [7] was 100%; in assay [8], 115%; in assay [9], 102%; in assay [10], 105%; in assay [11], 102%; in assay [12], 92.5%. Besides, the growth in [18] was 111%; in [14] it was 92.3%; in [15], 94.7%; in [16], 99.5%; in assay [17], 111%.
